Results taken from PubChem BioAssay.
For part of these data: Results with a measured potency or affinity are listed apart. Active and inactive are the calls of the source.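 How the source made its calls, unless noted: active means primary screen hit whose calcium fluorescence ratio, in both repeats, exceeds the weak agonist control mean by 3 SD; inactive means the rest.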

Tests used:
[1] = tested on: TRPC4 beta (transient receptor potential cation channel C4), mouse; assay: activators of mouse TRPC4 channel, confirmation, cell-based, Fluo4 calcium, HEK293 TRPC4beta/mu-opioid, duplicates, 10 µM (AID 2426;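 active means fluorescence ratio normalized to control raised more than 50% in primary screen plus both repeat runs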); conditions: Fluo4 calcium fluorescence, at 10 µM; hits give high values
[2] = tested on: transient receptor potential cation channel C4 beta (TRPC4), mouse; assay: activators of mouse TRPC4 channel, confirmation, cell-based, second round, Fluo4, HEK293 TRPC4beta/mu-opioid, 1 µM (AID 2461;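 active means primary screen active and over 50% activation in each of two duplicate runs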); conditions: Fluo4 calcium fluorescence, at 1 µM; hits give high values
[3] = tested on: TRPC4 (transient receptor potential cation channel C4 beta), mouse; assay: positive allosteric modulators of mouse TRPC4, confirmation, cell-based, second round, Fluo-4, HEK293 TRPC4beta/mu-opioid, 1 µM (AID 2554;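 active means primary screen hit whose fluorescence ratio, in both repeats, exceeds the weak agonist control mean by 3 SD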); conditions: DAMGO EC20, Fluo-4 calcium flux, at 1 µM; hits give high values
[4] = tested on: TRPC4 beta (transient receptor potential cation channel C4), mouse; assay: positive allosteric modulators of mouse TRPC4, confirmation, cell-based, Fluo-4, HEK293 TRPC4beta/mu-opioid (AID 2555); conditions: DAMGO EC20, Fluo-4 calcium flux, at 10 µM; hits give high values
[5] = target: Short transient receptor potential channel 4 (Mus musculus) (UniProt Q9QUQ5); assay: inhibitors of mouse TRPC4 channel, confirmation, cell-based, Fluo4, HEK293 TRPC4beta/mu-opioid (AID 2636;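 active means calcium signal cut by more than 3 SD below the full-agonist control yet still positive, in both repeats and the earlier primary screen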); conditions: DAMGO, Fluo4 calcium flux, at 10 µM; hits give high values
Sequence of Short transient receptor potential channel 4 (Mus musculus) (Q9QUQ5 whole entry, looked up): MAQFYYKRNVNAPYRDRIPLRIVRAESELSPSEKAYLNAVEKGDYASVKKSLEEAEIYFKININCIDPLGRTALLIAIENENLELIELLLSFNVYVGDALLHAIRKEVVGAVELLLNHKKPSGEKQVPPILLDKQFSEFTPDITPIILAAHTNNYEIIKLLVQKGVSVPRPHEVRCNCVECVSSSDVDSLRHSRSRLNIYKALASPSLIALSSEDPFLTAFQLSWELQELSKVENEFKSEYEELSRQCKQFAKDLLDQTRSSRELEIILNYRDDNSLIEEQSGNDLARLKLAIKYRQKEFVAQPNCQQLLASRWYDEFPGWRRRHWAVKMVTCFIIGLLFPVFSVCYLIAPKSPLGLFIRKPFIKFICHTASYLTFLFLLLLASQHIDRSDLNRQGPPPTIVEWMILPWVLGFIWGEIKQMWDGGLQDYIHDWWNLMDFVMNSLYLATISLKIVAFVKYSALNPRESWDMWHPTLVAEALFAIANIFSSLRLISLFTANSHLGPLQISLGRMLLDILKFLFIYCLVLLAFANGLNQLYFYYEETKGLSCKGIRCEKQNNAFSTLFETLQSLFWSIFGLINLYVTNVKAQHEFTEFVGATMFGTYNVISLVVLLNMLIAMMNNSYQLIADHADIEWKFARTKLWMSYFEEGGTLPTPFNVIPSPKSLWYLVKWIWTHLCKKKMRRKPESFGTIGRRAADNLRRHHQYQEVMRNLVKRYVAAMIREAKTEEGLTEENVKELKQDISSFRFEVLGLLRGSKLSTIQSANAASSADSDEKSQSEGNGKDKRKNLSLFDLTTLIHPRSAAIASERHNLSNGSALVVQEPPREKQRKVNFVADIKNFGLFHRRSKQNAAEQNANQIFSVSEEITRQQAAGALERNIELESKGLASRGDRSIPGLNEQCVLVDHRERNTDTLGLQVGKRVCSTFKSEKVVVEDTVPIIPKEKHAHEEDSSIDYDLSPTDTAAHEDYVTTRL

[6] = target: Short transient receptor potential channel 4 (Mus musculus) (UniProt Q9QUQ5); assay: inhibitors of mouse TRPC4 channel, confirmation, cell-based, second round, Fluo4, HEK293 TRPC4beta/mu-opioid, 1 µM (AID 2637;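 active means calcium signal ratio cut to more than 3 SD under the fully stimulated control mean yet still positive, in both repeats and the primary screen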;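 on inhibition: percent of integrated ratio relative to wells lacking test compound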); conditions: Fluo4 calcium flux, DAMGO, at 1 µM; hits give high values
[7] = target: Short transient receptor potential channel 4 (Mus musculus) (UniProt Q9QUQ5); assay: mouse TRPC4 channel activators, dose response, cell-based, HEK293 TRPC4/mu-opioid, Fluo-4 calcium (AID 434937;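 active means primary screen activator hit with a dose response curve and TRPC4 channel activation at any tested dose; inactive means no activation, no dose response, or not a primary hit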)
[8] = target: Short transient receptor potential channel 4 (Mus musculus) (UniProt Q9QUQ5); assay: TRPC4 positive allosteric modulators, dose response, cell-based, HEK293 TRPC4/mu-opioid, Fluo-4 calcium, EC20 DAMGO (AID 434941;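 active means earlier screen potentiator hit that boosts the TRPC4 ion channel at some dose, with a dose response; inactive means no potentiation, no dose response, or not a prior hit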;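 further: calcium entry triggered by an EC20 dose of DAMGO at the co-expressed mu-opioid receptor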)
[9] = target: Short transient receptor potential channel 6 (Mus musculus) (UniProt Q61143); assay: inhibition of mouse TRPC6 channel, confirmation, selectivity assay for TRPC4 inhibitor project, cell-based, HEK293, membrane potential dye, duplicate (AID 434948;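 active means active in primary screen and both duplicates, each dropping signal beyond three positive-control SD with fluorescence still positive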); conditions: HEK293 TRPC6, membrane potential dye fluorescence, at 10 µM, stimulated with maximal-effect acetylcholine; hits give high values
Sequence of Short transient receptor potential channel 6 (Mus musculus) (Q61143 whole entry, looked up): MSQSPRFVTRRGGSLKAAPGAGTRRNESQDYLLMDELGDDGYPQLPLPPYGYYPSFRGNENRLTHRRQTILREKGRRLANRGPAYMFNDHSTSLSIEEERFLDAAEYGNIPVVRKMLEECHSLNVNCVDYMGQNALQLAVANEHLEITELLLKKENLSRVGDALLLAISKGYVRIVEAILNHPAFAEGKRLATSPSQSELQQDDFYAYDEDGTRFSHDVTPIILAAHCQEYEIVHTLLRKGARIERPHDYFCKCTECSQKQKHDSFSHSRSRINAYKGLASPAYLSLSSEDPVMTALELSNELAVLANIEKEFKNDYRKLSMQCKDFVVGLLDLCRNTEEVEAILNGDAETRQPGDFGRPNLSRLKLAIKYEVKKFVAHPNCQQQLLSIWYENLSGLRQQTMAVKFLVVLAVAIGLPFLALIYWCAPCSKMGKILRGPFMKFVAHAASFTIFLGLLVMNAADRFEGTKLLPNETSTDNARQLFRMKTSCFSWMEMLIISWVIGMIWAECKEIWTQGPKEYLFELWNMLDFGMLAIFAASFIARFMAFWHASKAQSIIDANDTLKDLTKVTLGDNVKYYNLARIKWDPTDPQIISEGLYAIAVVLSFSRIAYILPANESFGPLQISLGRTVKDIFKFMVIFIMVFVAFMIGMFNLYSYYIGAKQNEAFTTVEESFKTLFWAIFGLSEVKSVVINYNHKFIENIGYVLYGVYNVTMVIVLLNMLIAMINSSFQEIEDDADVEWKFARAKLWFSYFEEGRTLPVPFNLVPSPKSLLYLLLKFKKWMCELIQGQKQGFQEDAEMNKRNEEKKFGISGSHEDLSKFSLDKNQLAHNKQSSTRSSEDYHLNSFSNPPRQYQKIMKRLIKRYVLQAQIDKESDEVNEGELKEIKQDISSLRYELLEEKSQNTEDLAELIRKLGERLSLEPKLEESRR

[10] = target: Short transient receptor potential channel 6 (Mus musculus) (UniProt Q61143); assay: activation of mouse TRPC6 channel, confirmation, selectivity assay for TRPC4 activator project, cell-based, HEK293, membrane potential dye, duplicate (AID 434950;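 active means membrane potential signal rise above negative control mean plus 3 SD in both duplicates, also active in the earlier TRPC4 screen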); conditions: HEK293 TRPC6, membrane potential fluorescence, at 10 µM; hits give high values
[11] = target: Short transient receptor potential channel 6 (Mus musculus) (UniProt Q61143); assay: TRPC6 potentiation by TRPC4 potentiator hits, confirmation, selectivity assay for TRPC4 potentiator project, HEK293 cells, membrane potential dye, duplicate (AID 434952;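 active means compound raising the membrane signal above positive-control mean plus 3 SD in both repeats, and a primary screen hit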); conditions: HEK293 TRPC6, membrane potential dye fluorescence, at 10 µM, maximal acetylcholine added after compound; hits give high values
[12] = target: Short transient receptor potential channel 4 (Mus musculus) (UniProt Q9QUQ5); assay: calcium flux activators in TRPC4/5HT1a cells, counter-screen for TRPC4 activator project, cell-based, second counter screen, HEK293 TRPC4/5HT1a, Fluo-4 (AID 434977;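 active means calcium signal rise above buffer-control mean plus 5 SD in both duplicates, and also a hit in the primary screen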); conditions: Fluo-4 calcium flux, at 10 µM; hits give high values
[13] = calcium flux inhibitors in TRPC4/5HT1a cells, confirmation, counter-screen for TRPC4 inhibitor project, cell-based, second counter screen, HEK293 TRPC4/5HT1a, Fluo-4 (AID 434978;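 active means primary screen active whose calcium signal fell more than 3 SD beyond the full-serotonin control mean in both duplicate plates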); conditions: Fluo-4 calcium flux, at 10 µM, serotonin added to trigger calcium flux; hits give high values
[14] = tested on: TRPC4 (mouse), co-expressed with 5HT1a in HEK293; assay: calcium flux potentiators in TRPC4/5HT1a cells, confirmation, counter-screen for TRPC4 potentiator project, cell-based, second counter screen, HEK293 TRPC4/5HT1a, Fluo-4 (AID 434979;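 active means signal rise over 3 SD above mean of control wells given weak agonist, in both repeats and first screen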); conditions: Fluo-4 calcium flux, at 10 µM, serotonin added at its EC20 dose; hits give high values
[15] = calcium flux activation in mu-opioid HEK293 cells, confirmation, counter-screen for TRPC4 activator project, cell-based, HEK293 mu-opioid receptor line (AID 449723;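 active means hit in primary screen, with calcium signal over 5 SD above buffer well mean in both duplicates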;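 further: counter screen cells carry the mu-opioid receptor alone and lack TRPC4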); conditions: Fluo-4 calcium fluorescence, at 10 µM; hits give high values
[16] = calcium flux enhancement in mu-opioid HEK293 cells, confirmation, counter-screen for TRPC4 allosteric potentiator project, cell-based, HEK293 mu-opioid receptor line (AID 449724;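 active means calcium signal rise more than 3 SD above the low-dose agonist control mean, in both duplicate plates and the primary screen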); conditions: Fluo-4 calcium flux, at 10 µM, compound added before EC20 DAMGO stimulus; hits give high values

Measured: inhibition

c1csc(-c2nc(NCC3CCCO3)c3ccccc3n2)c1 (stereo not given)
active: [5] 79% | [13] 28%
inactive: all other assays above

O=C(CN1CCCCCC1)N1c2ccccc2Sc2ccccc21
active: [5] 79% | [6] 56% | [9] 21% | [13] 29.7%
inactive: all other assays above

Cc1nn(C)c(C)c1Sc1ccc(Br)cc1
active: [5] 82% | [13] 24.8%
inactive: all other assays above

CCOc1cc(CNCc2cccs2)ccc1OCC(=O)NC(C)(C)C
active: [5] 98% | [6] 49%
inactive: all other assays above

Cc1n[nH]c(C)c1CCCCOc1ccccc1
active: [5] 95% | [6] 40% | [13] 31.5%
inactive: all other assays above

Cc1ccc(C(=O)NC(=S)Nc2c(C)ccc3nsnc23)cc1
active: [5] 86% | [6] 45% | [13] 18.1%
inactive: all other assays above

Cc1ccc(OCc2cc(C(=O)N(C)CCc3nc4ccccc4[nH]3)no2)cc1C
active: [5] 69%
inactive: all other assays above

COc1ccccc1CNCC(c1ccccc1)c1ccccc1
active: [5] 60% | [9] 55% | [13] 44.3%
inactive: all other assays above

CCn1c(=N)n(CC(=O)c2ccc(Br)s2)c2ccccc21
active: [9] 59%
inactive: all other assays above

N/C(Cc1cccc2ccccc12)=N\OC(=O)c1cccs1
active: [5] 54% | [6] 55%
inactive: all other assays above

N#C/C(=N\Nc1cccc([N+](=O)[O-])c1)C(=O)c1ccc(Br)cc1
active: [5] 98% | [9] 21.5% | [13] 12.4%
inactive: all other assays above

COc1ccc(Nc2c3c(nc4ccccc24)CCC3)cc1
active: [5] 98% | [13] 22.1%
inactive: all other assays above

N=c1c2c(n(Cc3ccc(Cl)cc3)c3c1CCC3)CCC2
active: [5] 96% | [6] 50% | [9] 34.5% | [13] 10.6%
inactive: all other assays above

O=C(COC(=O)C1CC1)Nc1nc(-c2ccc(F)c(F)c2)cs1
active: [5] 70% | [13] 41.5%
inactive: all other assays above

COc1ccc(Cn2nnnc2C(c2cc3cc(C)ccc3[nH]c2=O)N2CCN(C)CC2)cc1 (stereo not given)
active: [5] 83%
inactive: all other assays above

CCC1CCCCN1Cc1nc2c(c(=O)n(C)c(=O)n2C)n1Cc1ccccc1 (stereo not given)
active: [5] 74% | [13] 38.1%
inactive: all other assays above

Nc1c2c(nc3ccccc13)N(c1ccccc1)CC2
active: [5] 77% | [9] 26% | [13] 31.2%
inactive: all other assays above

CCc1ccccc1NC(=S)N(CCCN(C)C)Cc1cc2cc3c(cc2[nH]c1=O)OCO3
active: [5] 94% | [6] 92% | [13] 19.9%
inactive: all other assays above

COc1ccc(CN(C)C(=O)c2ccc(NC(=O)CC3SC(N4CCCC4)=NC3=O)cc2)c(OC)c1 (stereo not given)
active: [5] 56%
inactive: all other assays above

Cc1nc2scc(-c3ccccc3)c2c(=O)n1N=C1C=CC(=O)C=C1
active: [5] 69% | [13] 21%
inactive: all other assays above

Cc1cccc(-n2nc(C)c3c(C(=O)O)cc(-c4cccs4)nc32)c1
active: [5] 89% | [13] 28.2%
inactive: all other assays above

CCOc1ccc(Cl)cc1/C=N/O
active: [5] 86% | [9] 2% | [13] 39.8%
inactive: all other assays above

CCC(O)C1CCN(Cc2cn(-c3ccc(OC)cc3)nc2-c2cccc(F)c2)CC1 (stereo not given)
active: [5] 98%
inactive: all other assays above

Cc1cc(C)nc(/N=C(\N)N(Cc2ccccc2)Cc2ccccc2)n1
active: [5] 97% | [9] 30.5% | [13] 41.7%
inactive: all other assays above

c1ccc(CN2CCN(Cc3c[nH]c4ccccc34)CC2)cc1
active: [5] 88% | [13] 31.6%
inactive: all other assays above

CCOc1cccc(CNCCO)c1OCc1ccc(Cl)cc1
active: [5] 92% | [13] 26.5%
inactive: all other assays above

COc1ccc(C(CNC(=O)c2oc3ccc(Cl)cc3c2C)N2CCCCC2)cc1 (stereo not given)
active: [5] 83%
inactive: all other assays above

OC1(c2cccs2)CN(c2ccc(Cl)cc2)C2=[N+]1CCCC2 (stereo not given)
active: [5] 72% | [13] 35.1%
inactive: all other assays above

Cc1cc(OCc2cc(C(=O)NCCN3CCCCC3CO)no2)cc(C)c1Cl (stereo not given)
active: [5] 93% | [13] 21.5%
inactive: all other assays above

CC(C)Cc1nc(N2CCOCC2)c(C#N)c2c1CCC2
active: [5] 76% | [6] 50% | [13] 35.1%
inactive: all other assays above
